CYP2C9 inh = blocks human cytochrome P450 2C9; inhibition, % at 5 µM; CYP2C9 Supersomes, luciferin-H conversion, luminescence; 96,000 compounds, 20% hits; AID 777;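 active = blocking of liver enzyme CYP2C9 beyond about 50% at 5 µM, limit read from the data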
Target sequence (P11712 whole entry, looked up): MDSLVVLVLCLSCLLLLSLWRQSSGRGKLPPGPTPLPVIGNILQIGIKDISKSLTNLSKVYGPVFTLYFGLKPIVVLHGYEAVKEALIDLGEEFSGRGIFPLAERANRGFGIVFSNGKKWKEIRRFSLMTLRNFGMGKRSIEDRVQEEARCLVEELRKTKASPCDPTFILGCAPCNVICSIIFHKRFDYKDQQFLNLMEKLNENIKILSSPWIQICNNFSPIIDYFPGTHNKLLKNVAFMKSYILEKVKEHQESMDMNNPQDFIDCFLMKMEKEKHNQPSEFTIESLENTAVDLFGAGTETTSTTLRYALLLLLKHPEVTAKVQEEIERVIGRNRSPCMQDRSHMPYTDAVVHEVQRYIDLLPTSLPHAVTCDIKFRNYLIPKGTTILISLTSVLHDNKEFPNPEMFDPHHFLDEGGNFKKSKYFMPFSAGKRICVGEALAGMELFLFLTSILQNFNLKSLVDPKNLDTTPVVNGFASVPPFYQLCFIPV
Measles CPE = protection of cells from measles virus; protection (pct of control), % at 4 µM; 140,000 compounds, 1.5% hits; Measles virus-infected cells, CPE protection, absorbance; in the data active = protection mostly above about 24%, no sharp cut-off; inactive = mostly below about 26%
CYP2C19 inhib = inhibitors of human CYP2C19; P33261; CYP2C19 Supersomes, luciferin-H EGE luminescence, 30 min; inhibition, % at 5 µM; 96,000 compounds, 21% hits; AID 778;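 active = CYP2C19 inhibition above a set limit at 5 µM in the primary screen, cut at about 50% in these data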
CYP2C19 act = cytochrome P450 2C19 (human) activation; P33261; recombinant CYP2C19, luciferin-H EGE luminescence; active compounds read high; 0 = fully inhibited enzyme, 1 = untreated enzyme; 96,000 tested, under 10 active; activation factor at 5 µM;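 active = activation factor of at least 2 at 5 µM in the primary screen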
CYP2C9 activ = activators of human CYP2C9 | recombinant CYP2C9, luciferin-H conversion, luminescence; active compounds read high; factor 1 = untreated enzyme, 0 = blocked | activation factor at 5 µM | 96,000 compounds, 1.4% hits;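 active = activation factor of 2 or more for CYP2C9 at a 5 µM dose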
Each line names hits and unclear results; the compound was inactive in the other large screens. This is a sample that favours compounds with a hit; in the whole collection about 22% have one here.

O=C(Cn1c(=O)sc2ccccc21)Nc1ccccc1	CYP2C9 inh 60
O=C(CSCc1ccccc1)N1CCN(c2cccc(C(F)(F)F)c2)CC1	CYP2C9 inh 93, CYP2C19 inhib 86
Cc1nnc(SCC(=O)Nc2ccc(Br)cn2)[nH]c1=O	none
CS(=O)(=O)Nc1ccc(C2=NN(C(=O)c3ccco3)C(c3ccccc3)C2)cc1 (configuration not stated)	none (no result: CYP2C9 inh, CYP2C19 inhib, CYP2C19 act, CYP2C9 activ)
CCOC(=O)c1cnc(-n2nc(C)cc2C)nc1NCc1ccccc1	CYP2C9 inh 68
Cc1cccc(OCC(=O)NC(=S)Nc2ccc(S(=O)(=O)NC3CCCCC3)cc2)c1	CYP2C9 inh 93
CCOC(=O)CSc1nnc(NC(=O)c2cc([N+](=O)[O-])cc([N+](=O)[O-])c2)s1	none (no result: CYP2C9 inh, CYP2C19 inhib, CYP2C19 act, CYP2C9 activ)
O=C(NCCNS(=O)(=O)c1cccc(C(F)(F)F)c1)c1cc(OCC(F)(F)F)ccc1OCC(F)(F)F	CYP2C19 inhib 80
Fc1ccccc1CSc1ncn[nH]1	none (no result: CYP2C9 inh, CYP2C19 inhib, CYP2C19 act, CYP2C9 activ)
C=CCn1c(Cc2csc(N)n2)nnc1SCC(=O)Nc1ccc(C(=O)OCC)cc1	none
Cc1cc(C)n(-c2nc3ccccc3c(=O)n2OCc2ccc(F)cc2)n1	CYP2C9 inh 50, CYP2C19 inhib 99
Cc1ccc2c(c1)c1c(n2CC2COC(C)(C)O2)C(=O)CCC1 (configuration not stated)	CYP2C9 inh 73, CYP2C19 inhib 76
Cc1cc(C)n(C(=O)c2ccc([N+](=O)[O-])c(Cl)c2)n1	none (no result: CYP2C9 inh, CYP2C19 inhib, CYP2C19 act, CYP2C9 activ)
c1ccc(CCc2ccccc2-c2nc(-c3ccccn3)no2)cc1	none
CCOC(=O)N1CCC(NC(=O)c2ccc3c(c2)N(C)CCS3)CC1	none (no result: CYP2C9 inh, CYP2C19 inhib, CYP2C19 act, CYP2C9 activ)
CCCCC(CC)C(=O)NCCCN1CCN(CCCNC(=O)C(CC)CCCC)CC1 (configuration not stated)	Measles CPE 36
CCOC(=O)c1c(NC(=O)c2ccc(C)cc2)sc2c1CC(C)(C)OC2	none
O=C(CSc1nc2ccccc2o1)NCCOc1ccccc1	CYP2C9 inh 68, CYP2C19 inhib 89
Oc1ccc(C(c2nnnn2C2CCCC2)N2CCc3ccccc3C2)cc1 (configuration not stated)	CYP2C9 inh 81, CYP2C19 inhib 94
COc1ccccc1-n1nnnc1SCc1ccccc1	CYP2C19 inhib 75.3
COc1cccc(C(CC(=O)Nc2cccc3ccccc23)NC(=O)c2ccccc2)c1 (configuration not stated)	CYP2C9 inh 81
CCOC(=O)C(C(=O)Nc1nccs1)C1CCCCC1 (configuration not stated)	CYP2C9 inh 77, CYP2C19 inhib 69
COc1ccc(-n2c(Cc3ccccc3)nnc2SCc2ccc([N+](=O)[O-])cc2)cc1	none (no result: CYP2C9 inh, CYP2C19 inhib, CYP2C19 act, CYP2C9 activ)
NC(=O)C(c1ccccc1)C1CCCCC1 (configuration not stated)	none
CCC(C)NS(=O)(=O)c1ccc(OCC(=O)Nc2ccc3c(c2)OCCO3)cc1 (configuration not stated)	CYP2C9 inh 60
CC(C)(C)c1ccc(-c2nc(-c3ccncc3)no2)cc1	none (no result: CYP2C9 inh, CYP2C19 inhib, CYP2C19 act, CYP2C9 activ)
N#Cc1cccc(-n2c(-c3ccccc3)nnc2-c2ccccc2)c1C#N	CYP2C9 inh 89, CYP2C19 inhib 89
COc1ccc(OC)c(NC(=O)Nc2cccc3ccccc23)c1	none
O=C(CSCc1ccccc1)N1CCN(Cc2ccc3c(c2)OCO3)CC1	none (no result: CYP2C9 inh, CYP2C19 inhib, CYP2C19 act, CYP2C9 activ)
CCOC(=O)c1ccoc1CSCC(=O)N1CCN(S(=O)(=O)c2ccc(C)cc2)CC1	none
Clc1ccc2nc(-c3ccccn3)c(Nc3ccc4c(c3)OCO4)n2c1	none (no result: CYP2C9 inh, CYP2C19 inhib, CYP2C19 act, CYP2C9 activ)
COC(=O)c1c(C)oc2ccc(N(C(=O)Oc3ccccc3)S(=O)(=O)c3ccc(Cl)c([N+](=O)[O-])c3)cc12	none (no result: CYP2C9 inh, CYP2C19 inhib, CYP2C19 act, CYP2C9 activ)
CCOC(=O)CC(NC(=O)c1ccco1)c1ccc(C)cc1 (configuration not stated)	none
CCOC(=O)/C(C#N)=C(/C)c1ccc(OC)cc1	none
Cc1[nH][nH]c(=O)c1C(c1ccc(-c2ccc(Cl)cc2Cl)o1)c1c(C)[nH][nH]c1=O	CYP2C19 inhib 74
c1ccc(CCn2nnnc2C(c2cccs2)N2CCN(Cc3ccc4c(c3)OCO4)CC2)cc1 (configuration not stated)	CYP2C9 inh 52, CYP2C19 inhib 56
Cc1sc2nc3c(SC(C)C(=O)O)cc(C(=O)c4ccccc4O)cn3c(=O)c2c1C (configuration not stated)	none (no result: CYP2C9 inh, CYP2C19 inhib, CYP2C19 act, CYP2C9 activ)
Cc1ccc(S(=O)(=O)N2CCC(C(=O)N[C@H](C(=O)N3CCN(C)CC3)C(C)C)CC2)cc1	none
CSc1nc(Oc2cccc(C(F)(F)F)c2)cc(C(F)(F)F)n1	none
O=C(NCc1cccs1)C1CC(=O)N(C2CCCC2)C1 (configuration not stated)	none
Cc1cccc2cc(C#N)c(SCC(=O)NCc3cccs3)nc12	none (no result: CYP2C9 inh, CYP2C19 inhib, CYP2C19 act, CYP2C9 activ)
CC(c1cccnc1)N(CCN(C)C)C(=O)Nc1ccc(Cl)cc1 (configuration not stated)	none
O=C(N=Nc1c(O)[nH]c2ccc(Br)cc12)c1cc(-c2cccc3ccccc23)n[nH]1	none (no result: CYP2C9 inh, CYP2C19 inhib, CYP2C19 act, CYP2C9 activ)
CCOc1ccc(-n2c(Cc3cc(=O)[nH]c(=O)[nH]3)nnc2SCC(N)=O)cc1	none
Cc1cc(C(=O)N/N=C/c2ccc(C)o2)c2ccccc2n1	none (no result: CYP2C9 inh, CYP2C19 inhib, CYP2C19 act, CYP2C9 activ)
COc1ccc(-c2nc(SCC(=O)Nc3cc(C)on3)n[nH]2)cc1	CYP2C9 inh 89.0
CC(C)[C@H](N)c1nnc(SCC(=O)c2ccc(Cl)cc2)o1	CYP2C9 inh 69, CYP2C19 inhib 99
O=C(c1cccc(Br)c1)N1CCCC1	none
O=C(CSCc1cccc(CSCC(=O)Nc2ccc3ccccc3c2)n1)Nc1ccc2ccccc2c1	CYP2C9 inh 99, CYP2C19 inhib 81
CC(C)(C)n1nc2c(c1NC(=O)c1ccc(S(=O)(=O)N3CCCCC3)cc1)CS(=O)C2 (configuration not stated)	Measles CPE 44
Cc1nc(N2CCN(Cc3ccccc3)CC2)nc2c1C(=O)CC(c1ccco1)C2 (configuration not stated)	CYP2C9 inh 54
CCOc1ccc(N(C(=O)Nc2ccccc2)C2=NCCC2)cc1	none
COc1ccc(CCNC(=O)c2ccc(NS(=O)(=O)c3c(C)noc3C)cc2)cc1OC	CYP2C9 inh 63.7
O=C(CSc1nnc2c(n1)[nH]c1ccc(F)cc12)OCc1ccccc1	none
O=C(c1cc2ccccc2c(=O)o1)N1CCc2ccccc2C1	CYP2C9 activ 2.5
COc1ccc(CCNc2ccncn2)cc1OC	CYP2C9 inh 67, CYP2C19 inhib 94
O=S(=O)(c1ccc2nc(-c3ccco3)c(-c3ccco3)nc2c1)N1CCOCC1	CYP2C9 inh 91
O=C(NC1CCCC1)C(c1ccccn1)N(C(=O)c1csnn1)C1CC1 (configuration not stated)	Measles CPE 86
CCCCN(CC)Cc1ccc(CNC(=O)Nc2ccccc2)o1	none
O=C(CSc1nnc(-c2ccc3c(c2)OCCO3)o1)N1CCCC1	none
Cc1onc(-c2ccccc2Cl)c1C(=O)Nc1ccccc1C(N)=O	CYP2C19 inhib 56.0

Screens from PubChem BioAssay.
